Glioma ERSR ind: qHTS for Inducers of the Endoplasmic Reticulum Stress Response (ERSR) in Human Glioma: qHTS | U87-MG GRP78 promoter luciferase reporter, 16 h | Potency, µM, actives largely listed as activators | 420,000 tested, 0.02% active; further: series mostly up to about 76 µM; nearly all actives have a fitted effect of over 35% in size
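Stably transfected U87-MG glioma cells carrying a GRP78-based luciferase sensor; 16 h compound incubation. Luminescence end-point read 10 min after Bright-Glo addition at room temperature.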
hERG WT inh: qHTS for Inhibitors of KCHN2 3.1: Wildtype qHTS | activity change, % at 1.84 µM | AID 720551, 2013 | U2OS, BacMam KCNH2, thallium flux FluxOr; stronger effect = lower value | 340,000 tested, 0.37% active | Voltage-gated inwardly rectifying potassium channel KCNH2 (Homo sapiens), Q12809;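 active means maximum activity change below -70%; inconclusive means maximum activity change between -70% and -50%; inactive means maximum activity change above -50%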
Target sequence (Q12809 whole entry, looked up): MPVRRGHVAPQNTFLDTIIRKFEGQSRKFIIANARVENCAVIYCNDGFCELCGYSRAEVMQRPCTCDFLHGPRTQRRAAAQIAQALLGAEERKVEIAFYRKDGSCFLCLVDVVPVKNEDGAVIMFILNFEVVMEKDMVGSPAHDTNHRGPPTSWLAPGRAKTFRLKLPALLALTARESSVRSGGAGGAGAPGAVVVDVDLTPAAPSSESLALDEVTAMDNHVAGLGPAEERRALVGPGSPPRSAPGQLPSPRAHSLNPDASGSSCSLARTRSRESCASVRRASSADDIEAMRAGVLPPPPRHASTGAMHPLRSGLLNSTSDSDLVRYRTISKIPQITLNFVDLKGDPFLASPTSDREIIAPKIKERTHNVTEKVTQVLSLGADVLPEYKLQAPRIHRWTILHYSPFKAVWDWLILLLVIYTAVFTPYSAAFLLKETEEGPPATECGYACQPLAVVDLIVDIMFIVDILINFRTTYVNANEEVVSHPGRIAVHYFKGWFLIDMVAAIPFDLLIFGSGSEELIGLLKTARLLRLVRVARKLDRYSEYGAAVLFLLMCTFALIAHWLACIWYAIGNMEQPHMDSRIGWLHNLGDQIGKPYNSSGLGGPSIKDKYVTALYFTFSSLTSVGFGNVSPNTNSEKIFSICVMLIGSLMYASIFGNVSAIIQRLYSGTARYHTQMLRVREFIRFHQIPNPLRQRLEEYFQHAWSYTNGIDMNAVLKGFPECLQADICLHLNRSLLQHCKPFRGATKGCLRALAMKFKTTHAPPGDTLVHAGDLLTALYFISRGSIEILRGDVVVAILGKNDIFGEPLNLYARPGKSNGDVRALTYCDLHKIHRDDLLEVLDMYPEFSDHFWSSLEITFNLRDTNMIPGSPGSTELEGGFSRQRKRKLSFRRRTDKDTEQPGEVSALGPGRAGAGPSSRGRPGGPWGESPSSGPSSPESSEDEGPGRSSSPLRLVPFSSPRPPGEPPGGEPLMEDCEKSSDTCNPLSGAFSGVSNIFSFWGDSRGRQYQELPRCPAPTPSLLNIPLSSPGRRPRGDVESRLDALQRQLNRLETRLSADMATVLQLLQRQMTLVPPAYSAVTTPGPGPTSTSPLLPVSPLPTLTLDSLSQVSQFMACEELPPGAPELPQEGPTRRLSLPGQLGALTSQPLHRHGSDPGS
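U2OS cells were transduced with wild-type KCNH2 virus (2.03 x 10^8 / mL) for 4 h at room temperature, then cultured overnight at 37 C. Thallium flux was read with FluxOr dye. Rate constants were normalized to DMSO controls.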
RXFP1 antagonist: qHTS Assay for Antagonists of the Relaxin Receptor RXFP1; activity change, negative = inhibition, % at 57.5 µM; AID 1259400, 2018; HEK293-RXFP1, relaxin-stimulated cAMP HTRF, 30 min; stronger effect = lower value; 350,000 tested, 0.59% active;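 active means activity change of -60% or lower, but not beyond a set lower limit; inconclusive means change between -60% and -40%, or beyond the set limit; inactive means change above -40%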
PTHR1 ag: qHTS for PTHR1 Agonists: Primary Screen; Parathyroid hormone/parathyroid hormone-related peptide receptor (Homo sapiens), Q03431; HEK293 GP2 PTHR1 cells, GloSensor cAMP luminescence, 1 h; Potency, µM (doses to about 115 µM), usual class: activators; 410,000 tested, 0.075% active; AID 743266, 2014; further: nearly all actives have a fitted effect of over 55% in size
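HEK-293-derived GP2 cells expressing PTHR1 and a GloSensor cAMP reporter, 3,000/well, plated overnight, given luciferin plus IBMX (each 0.5 mM as added) for 1 h at 37 °C, then compound for 1 h at 37 °C. Luminescence was read after 15 min at room temperature.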
RXFP1 agonist: qHTS Assay for Agonists of the Relaxin Receptor RXFP1; Relaxin receptor 1 (Homo sapiens), Q9HBX9; HEK293T-RXFP1 cAMP TR-FRET, 30 min; response scale: percent of porcine relaxin response, buffer zero; Potency, µM (titrated, usually from 57.5 µM), usual class: activators; 370,000 tested, 0.3% active; AID 2676, 2010; further: nearly all actives have a fitted effect of over 60% in size
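HEK293T cells stably expressing RXFP1 were pretreated with the PDE4 inhibitor Ro 20174, exposed to compounds for 30 min at 37C, lysed, and cAMP was read by TR-FRET. Data normalized to buffer (basal) and 29 nM porcine relaxin (100%).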
KCNH2 3.1 block: qHTS for Inhibitors of KCHN2 3.1: Mutant qHTS; Potassium voltage-gated channel subfamily H member 2, brain isoform KCNH2 3.1 (human); U2OS KCNH2 3.1, thallium flux FluxOr; stronger effect = lower value; activity change, % (tested at about 1.8 µM); 340,000 tested, 0.95% active; AID 720553, 2013;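 active means maximum activity change below -70%; inconclusive means maximum activity change from -70% to -50%; inactive means maximum activity change above -50%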;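 further: thallium influx rate constant from kinetic fluorescence after stimulation buffer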
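Virally transduced U2OS (3.1 isoform, 4 h infection in dark at RT) → overnight 37 C → FluxOr + Red40 in HBSS/HEPES, 45 min → stimulation buffer, 2 min kinetic read → rate constant vs DMSO controls.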
A number is an active result; . = inactive; ? = inconclusive; / = not tested or not shown. Hits are enriched below; roughly 1.4% of the tested compounds scored in any of these assays. Unless noted, the call rests on the fitted dose curve; in most records, active means well fitted curve in the direction sought with a large enough effect; inconclusive means small, poorly fitted or top-dose-only effect, or another doubt; inactive means no such curve, though single readings can be large; an effect the other way counts as inactive or inconclusive.

SMILES | Glioma ERSR ind | hERG WT inh | RXFP1 antagonist | PTHR1 ag | RXFP1 agonist | KCNH2 3.1 block
COC(=O)c1ccccc1-c1c2ccc(=N)cc-2oc2cc(N)ccc12 | . | -118.0 | . | . | . | ?
CCc1nc2ccc(C(=O)NCCCn3ccnc3)cn2c1N(C)CCCc1ccccc1 | . | / | / | . | / | /
CCc1ccc2nc(N(CCN(C)C)C(=O)c3ccc4ncsc4c3)sc2c1 | . | . | -68 | . | . | .
O=C(CN1C(=O)/C(=C/c2ccc(C(F)(F)F)cc2)Sc2ccccc21)NCCCN1CCOCC1 | . | . | -109 | . | . | .
COc1cc(C(=O)COC(=O)C2CCN(c3ccc(C(F)(F)F)cn3)CC2)ccc1OC(F)F | . | . | . | . | . | -78.7
COc1cc(CN(C)C(C)C(=O)Nc2ccc([N+](=O)[O-])cc2Cl)ccc1OC(F)F (stereo unspecified) | . | -95 | . | . | . | ?
COc1ccc(CCNC(=O)CCC(=O)NC2CCCC(C)C2C)cc1OC (stereo unspecified) | . | . | . | . | . | .
Cc1cc(Cl)ccc1OCC(=O)N(Cc1ccco1)Cc1ccccc1F | . | / | -61 | . | . | /
O=C1CCN(CCc2ccccc2)CCN1[C@H](CSc1ccccc1)c1ccccc1 | . | -134 | / | . | . | -101
COc1cccc(CC2(CO)CCCN(Cc3cc(F)ccc3-n3cccn3)C2)c1 (stereo unspecified) | . | ? | . | . | . | -105
Cc1ccc(SC[C@H](c2ccccc2)N2CCN(CCc3ccccc3)CCC2=O)cc1 | . | -142 | / | . | . | -114
Cc1cccc(C)c1NC(=O)CNC(=O)CNC(=O)Cc1cccc2ccccc12 | . | . | . | . | . | .
COc1ccc2[nH]c(=O)c(CN(CC3CCCO3)C(=O)Nc3ccccc3OC)cc2c1 (stereo unspecified) | . | . | . | . | . | .
CCCN1CCC(=O)N([C@H](CSc2ccc(C)cc2)c2ccccc2)CC1 | . | / | / | . | . | /
CSCCC(NS(=O)(=O)c1ccc2c(c1)c(=O)n(C)c(=O)n2C)C(=O)NC1CCN(Cc2ccccc2)CC1 (stereo unspecified) | . | . | . | . | 18µM | .
COc1ccccc1CCC(=O)NC1CCCN(c2ccc(C(F)(F)F)cn2)C1 (stereo unspecified) | . | . | -99.0 | . | . | .
COc1ccc(Cl)cc1NC(=O)C(C)N1CCN(C/C=C/c2ccccc2)CC1 (stereo unspecified) | . | -75.3 | . | . | . | -93.3
CNC(=O)[C@H]1O[C@@H](n2cnc3c(N)ncnc32)[C@H](O)[C@@H]1O | . | / | / | / | / | /
COCCNC(=S)NC(=O)CC12CC3CC(CC(C3)C1)C2 | . | . | . | . | . | .
Cc1ccc(SC[C@H](Cc2ccccc2)N2CCN(CC(C)C)CCC2=O)cc1 | . | / | / | . | . | /
OCCOc1cccc(CN2CCC(CO)(CCOc3ccccc3)CC2)c1 | . | / | . | . | . | .
CCN(CC)CC(O)CN(c1ccccc1)S(=O)(=O)c1ccc2ccccc2c1 (stereo unspecified) | . | -89 | . | . | . | -106
CCN(CC)c1ccc(/C=N/NC(=O)c2nnn(-c3nonc3N)c2CN(C)C2CCCCC2)cc1 | . | . | . | . | / | -88
CCc1ccc2c(CN3CCN(S(=O)(=O)c4ccccc4F)CC3)cc(=O)oc2c1 | . | . | . | . | / | -75
FC(F)Oc1ccc(NC(=S)NNc2ccnc3cc(Cl)ccc23)cc1 | . | ? | . | . | . | -81.1
SMILES | Glioma ERSR ind | hERG WT inh | RXFP1 antagonist | PTHR1 ag | RXFP1 agonist | KCNH2 3.1 block
CCOc1ccc(CN(C)CC(=O)NCc2ccccc2)cc1 | . | . | . | . | . | -87
CSCCC(NC(=O)COc1ccccc1)C(=O)N(C)Cc1ccc(F)cc1 (stereo unspecified) | . | . | . | . | . | .
CCC(C)N(C(=O)Cn1nnc2ccccc21)C(C(=O)NCc1ccco1)c1cccc(OC)c1 (stereo unspecified) | . | . | . | . | . | .
CCn1c(/C(C#N)=N/O)nc2ccccc21 | . | -115.2 | . | . | . | -80.7
O=C(CCCCN1CCCCC1)c1ccccc1 | . | . | . | . | / | .
Cc1cc(CN(C)C(=O)CC2C(=O)NCCN2Cc2c(F)cccc2Cl)n[nH]1 (stereo unspecified) | . | -79.4 | . | . | . | .
C/C(=N\Nc1cc(N2CCOCC2)nc(C)n1)c1cccc([N+](=O)[O-])c1 | . | . | . | ? | . | .
Cc1ccc(S(=O)(=O)NCC(=O)NCc2cc(=O)n(C)c(=O)n2C)cc1C | . | . | -100.0 | . | . | .
CCN1CCN(CCNC(=O)c2ccc3c(c2)N(Cc2ccc(F)cc2)C(=O)/C(=C/c2ccccc2)S3)CC1 | . | . | ? | . | . | -88
CN(C)C(=O)Nc1ccc(Cl)c(Cl)c1 | . | / | . | / | / | /
Cc1ccc(-c2nnc(C3CCN(S(=O)(=O)c4ccc(C)c(C)c4)CC3)o2)cc1 | . | / | . | . | . | /
O=C(Nc1ccccn1)c1ccc([N+](=O)[O-])o1 | ? | . | . | . | . | .
CCOC(=O)c1nn(-c2ccc(F)cc2)cc1O | . | . | . | . | . | .
CC[C@]12c3[nH]c4ccccc4c3CCN1C(=O)C(CC(=O)NCCN1CCOCC1)C[C@@H]2C(=O)N1CCN(C(=O)C2CC2)CC1 (stereo partly specified) | . | -114.1 | / | . | / | .
OCC[C@@H]1C[C@H](O)[C@@H](O)[C@@]2(CCc3ccccc3O2)O1 | . | . | / | . | . | .
COc1cc(CNC2CCCC2)c(Br)cc1OC1CCCC1 | . | . | . | . | . | .
COC(=O)C1(Cc2cc(-c3cccnc3)no2)CCN(C(=O)OC(C)(C)C)CC1 | . | . | / | . | . | .
C(#CC12CC3CC(CC(C3)C1)C2)CN1CCOCC1 | . | -103 | . | . | . | .
CCCCC(CC)CNC(=O)CCCCCn1c(=O)[nH]c2ccsc2c1=O (stereo unspecified) | . | / | / | . | . | /
Nc1ccc2oc(-c3ccccc3Cl)nc2c1 | . | . | . | . | . | .
Nc1cccc(P(=O)(c2ccccc2)c2ccccc2)c1 | . | . | . | . | . | .
Nc1nc(N)c2snnc2n1 | . | / | / | / | / | /

Assay outcomes from PubChem.
